For this experiment, the system named is HL-60(TB) leukemia. Put plainly: NCI-60 one-dose screen, 48 h (100 = growth as untreated, 0 = no growth, -100 = all killed). The note with it: 10 µM unless noted.

Each structure is given as a SMILES string. This is part of a sample that, as a whole, favours compounds with a hit. Of some 83,000 tested, about 20% had one in any assay.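 Step 1: grow cells in 96-well plates. Step 2: add test compound at a single concentration. Step 3: incubate 48 h. Step 4: record percent growth.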 Unmarked numbers belong to inactive results. Active and inactive are the calls of the source. How the source made its calls: active means growth percent below 10; inactive means the rest.

Take `O=c1c2cc(-c3ccc(F)cc3F)ccc2n(O)c(=O)n1-c1cccc(C(F)(F)F)c1`: the growth was -50.2% (active).

Consider `COc1ccc(C2C(C#N)=C(/N=C/c3ccc(Cl)cc3)Oc3c2sc2c(C)cccc32)cc1` (centres undefined), for which the growth is 4.04% (active). As for `Brc1ccc(-c2cc(-c3ccc4c(c3)OC=CO4)n[nH]2)s1`, the growth is 78.8%.

In the case of `COc1ccc(/C=C(/C)c2ccc3ccc(OC)cc3[o+]2)c(O)c1`, the growth is 44%.

Turning to `COc1ccccc1-n1cc(C#N)c(N)c1C(=O)c1ccc(Br)cc1`, the growth is 35.8%. The figure for `O=C(CCCN1C(=O)/C(=C/c2ccccc2F)SC1=S)N1CCOCC1` is 93.5%.

In the case of `CN1CCN(c2ccc(Nc3nc(NCCCNS(=O)(=O)c4ccc(F)cc4)c4sccc4n3)cc2)CC1`, the growth was 28.8%.

For the compound `N#C/C(=C\c1ccc(-c2ccc(Cl)cc2)o1)C(=O)Nc1ncc(Cc2ccc(Br)cc2)s1`, the growth is 50%. Take `CN1CCN(Cc2ccc(NC(=O)c3cncc(C#Cc4cnc5ccc(OCC6COC6)nn45)c3)cc2C(F)(F)F)CC1`: the growth is -42.8% (active). On to `COc1ccc(C(=O)n2cc(C=O)c3ccccc32)cc1`, for which the growth is 93.7%. The figure for `COc1ccc(NC(=O)Cn2cc(CN3C(=O)c4ccc([N+](=O)[O-])cc4C3=O)nn2)cc1` is 95.1%.

With `CS(=O)(=O)Nc1cc(-c2ccc3ncc(C#N)c(NCc4ccccc4O)c3c2)cnc1Cl`, the growth is 12.4%. `CS(=O)(=O)c1ccc(-c2nn(-c3ccccc3)cc2/C=C/C(=O)c2ccc(Br)cc2)cc1`: the growth is 51.9%. The figure for `Cn1cc(-c2nn3cc(-c4ccncc4)nc3s2)c2cc(F)ccc21` is -1.16% (active).
